# From PubChem BioAssay (EPA / NIEHS)
# Active and inactive are the calls of the source. How the source made its calls: active means hit-call score of the fitted dose curve at least 0.9, where 1 is the maximum; inconclusive means response in the unintended direction; inactive means score below 0.9.
# Biological target: Androgen Receptor/SRC-1 Co-activator, AR (gene 367) (UniProt P10275)
# Assay: OT_AR_ARSRC1_0960: Odyssey Thera (OT) 16-hour HEK293T Protein-Complementation Assay for Androgen Receptor/SRC-1 Co-activator (AID 2283353);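 further: actives raise the signal above DMSO so potency reflects increased AR and SRC-1 complex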
# Method: OT_AR_ARSRC1_0960 is a cell-based, single-readout assay that uses HEK293T, a human kidney cell line, with measurements taken at 16 hours after chemical dosing in a 384-well plate.OT_AR_ARSRC1_0960 is one of one assay component(s) measured or calculated from the OT_AR_ARSRC1_0960 assay. It is designed to make measurements of protein fragment complementation, a form of binding reporter, as detected with fluorescence intensity signals by Protein-fragment Complementation technology.Data from the assay component OT_AR_ARSRC1_0960 was analyzed into 1 assay endpoint. This assay endpoint, OT_AR_ARSRC1_0960, was analyzed in the positive analysis fitting direction relative to DMSO as the negative control and baseline of activity. Using a type of binding reporter, measures of receptor for gain-of-signal activity can be used to understand the binding at the pathway-level as they relate to the gene AR. Furthermore, this assay endpoint can be referred to as a primary readout, because the performed assay has only produced 1 assay endpoint. To generalize the intended target to other relatable targets, this assay endpoint is annotated to the nuclear receptor intended target family, where the subfamily is steroidal.
# Protein-fragment complementation assay, or PCA, is a method for the identification and quantification of protein-protein interactions. In the PCA, the proteins of interest ("bait" and "prey") are each covalently linked to fragments of a third protein (e.g. DHFR, which acts as a "reporter"). Interaction between the bait and the prey proteins brings the fragments of the reporter protein in close proximity to allow them to form a functional reporter protein whose activity can be measured. The OT AR / SRC-1 assay assessed androgen receptor chemical interactions using a rapidly maturing, intensely fluorescent mutant of YFP known as Venus, rationally dissected into two separate fragments. […] Fusion constructs were transfected into HEK293T cells with a (Gly4Ser)2 linker between the AR/SRC-1 and YFP fragment genes to facilitate complementation when interacting proteins bring fragments into close proximity. The construct is stably expressed in HEK293T cells. […] Images were acquired on an Evotec Opera at 2 wavelengths (488 and 635nm), and the ratio of fluorescence in the nucleus relative to fluorescence in the cytoplasm (N/C Ratio) in the 488nm channel was calculated for a minimum of 400 cells per image. Both agonists and antagonists of the AR receptor induce nuclear translocation to varying degrees. […] The OT AR/SRC-1 assay was also run for 16 hours (see description for OT_AR_ARSRC1_0960).
# Androgen Receptor/SRC-1 Co-activator, AR (gene 367), sequence (P10275 whole entry, looked up): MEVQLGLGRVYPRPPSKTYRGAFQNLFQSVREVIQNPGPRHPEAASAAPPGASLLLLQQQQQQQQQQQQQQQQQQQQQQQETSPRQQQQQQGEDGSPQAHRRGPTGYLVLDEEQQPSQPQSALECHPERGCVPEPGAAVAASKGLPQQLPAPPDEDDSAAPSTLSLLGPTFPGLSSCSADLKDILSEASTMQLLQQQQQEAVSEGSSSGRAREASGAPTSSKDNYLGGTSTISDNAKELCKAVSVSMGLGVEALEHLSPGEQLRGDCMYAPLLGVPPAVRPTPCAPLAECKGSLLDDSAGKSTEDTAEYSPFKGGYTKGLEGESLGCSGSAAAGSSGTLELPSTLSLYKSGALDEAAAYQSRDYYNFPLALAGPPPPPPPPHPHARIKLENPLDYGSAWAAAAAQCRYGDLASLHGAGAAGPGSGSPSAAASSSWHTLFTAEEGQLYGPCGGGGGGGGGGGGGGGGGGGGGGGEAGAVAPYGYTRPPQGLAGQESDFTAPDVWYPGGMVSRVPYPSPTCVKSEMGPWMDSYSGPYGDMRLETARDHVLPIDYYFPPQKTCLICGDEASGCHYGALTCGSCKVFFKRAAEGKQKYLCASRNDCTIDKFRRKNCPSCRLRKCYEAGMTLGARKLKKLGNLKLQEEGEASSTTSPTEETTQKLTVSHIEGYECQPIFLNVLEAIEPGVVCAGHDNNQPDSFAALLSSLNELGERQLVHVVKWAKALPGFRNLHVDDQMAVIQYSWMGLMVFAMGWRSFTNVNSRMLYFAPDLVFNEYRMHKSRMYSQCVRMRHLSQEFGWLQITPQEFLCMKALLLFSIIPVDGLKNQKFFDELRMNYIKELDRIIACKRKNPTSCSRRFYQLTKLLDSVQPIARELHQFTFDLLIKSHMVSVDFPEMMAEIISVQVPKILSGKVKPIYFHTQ
Compound,outcome,AC50
CCCCCCCCSCCO,inactive,
CC1CCC(C(C)C)C(O)C1 (stereo unspecified),inactive,
CCCCCCCCCCCCCC(=O)OCC(O)CO (stereo unspecified),inactive,
CC(C)CCCCCCc1ccc(OCCOCCO)cc1,inactive,
CCCCC1CCC(O)CC1 (stereo unspecified),inactive,
Nc1ccc(N)c2c1C(=O)c1ccccc1C2=O,,35.3 µM (active)
OCc1cccc(Oc2ccccc2)c1,inactive,
CCCCCCCCC=CCCCCCCCC1=NCCN1CCO,,15.7 µM (active)
CCc1cc(Cc2cc(CC)cc(C(C)(C)C)c2O)c(O)c(C(C)(C)C)c1,,10.7 µM (active)
CC(=O)O[C@H]1C[C@@H]2CC[C@@]1(C)C2(C)C,inactive,
CCOC(=O)[C@@H](C)Oc1ccc(Oc2nc3ccc(Cl)cc3o2)cc1,inactive,
Cc1ccc(S(=O)(=O)Oc2ccc(N=Nc3ccc(-c4ccc(N=Nc5c(O)ccc6cc(S(=O)(=O)O)cc(S(=O)(=O)O)c56)c(C)c4)cc3C)cc2)cc1,inactive,
CC(=O)O[C@@H]1CC2CCC1(C)C2(C)C (stereo partly specified),inactive,
BrCc1cccc(Oc2ccccc2)c1,inactive,
CCc1ccc(O)cc1,inactive,
C[C@H]1O[C@@H](O[C@H]2[C@@H](O)C[C@H](O[C@H]3[C@@H](O)C[C@H](O[C@H]4CC[C@@]5(C)[C@H](CC[C@@H]6[C@@H]5C[C@@H](O)[C@]5(C)[C@@H](C7=CC(=O)OC7)CC[C@]65O)C4)O[C@@H]3C)O[C@@H]2C)C[C@H](O)[C@@H]1O,,0.118 µM (active)
